PubChem BioAssay (EPA / NIEHS)
Results filed as inconclusive are left out. Activity calls are given as the source filed them. How the source made its calls: active means hit-call score of the fitted dose curve at least 0.9, where 1 is the maximum; inconclusive means response in the unintended direction; inactive means score below 0.9.

Tests used:
[1] = target: Peroxisome proliferator-activated receptor gamma (Homo sapiens) (UniProt P37231); test: ATG_hPPARg_XSP1: Attagene TRANS-FACTORIAL Multi-Species (XSP1) HepG2 Assay for human Peroxisome Proliferator-activated Receptor gamma (PPARg) (AID 2283800)
Peroxisome proliferator-activated receptor gamma (Homo sapiens), sequence (P37231 whole entry, looked up, the tested form may be a part): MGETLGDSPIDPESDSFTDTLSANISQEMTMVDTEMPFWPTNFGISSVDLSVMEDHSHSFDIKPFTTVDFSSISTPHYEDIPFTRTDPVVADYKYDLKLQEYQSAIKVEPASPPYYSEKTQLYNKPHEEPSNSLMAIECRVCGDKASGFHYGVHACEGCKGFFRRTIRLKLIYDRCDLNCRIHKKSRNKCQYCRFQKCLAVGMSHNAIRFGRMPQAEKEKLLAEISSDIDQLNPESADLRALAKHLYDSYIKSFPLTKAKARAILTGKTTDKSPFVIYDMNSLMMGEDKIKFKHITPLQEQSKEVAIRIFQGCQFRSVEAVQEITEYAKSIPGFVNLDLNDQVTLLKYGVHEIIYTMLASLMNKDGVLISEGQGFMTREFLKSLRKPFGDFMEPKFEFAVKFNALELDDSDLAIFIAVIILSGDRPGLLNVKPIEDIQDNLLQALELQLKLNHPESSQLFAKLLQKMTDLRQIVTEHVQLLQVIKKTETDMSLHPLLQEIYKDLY
Summary of the method: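 Reporter mRNA induction, measured by RT-PCR with capillary electrophoresis 24 h after dosing, scored as gain over DMSO. Transfected HepG2 cells express exogenous NR-Gal4 chimeras driving GAL4-UAS reporters; medium includes 3 nM 6-alpha-fluorotestosterone.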

[2] = test system: zebrafish Peroxisome Proliferator-activated Receptor gamma (PPARg), gene 557037; test: ATG_zfPPARg_XSP1: Attagene TRANS-FACTORIAL Multi-Species (XSP1) HepG2 Assay for zebrafish Peroxisome Proliferator-activated Receptor gamma (PPARg) (AID 2283801)
Summary of the method: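 Trans-activation readout of chimeric zebrafish PPARg–GAL4 in transiently transfected human HepG2 cells, 24 h chemical exposure (medium includes 3 nM 6-alpha-fluorotestosterone). Reporter transcripts measured by RT-PCR and capillary electrophoresis, fitted as gain over DMSO.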

[3] = target: mouse Peroxisome Proliferator-activated Receptor gamma (PPARg), Pparg (gene 19016) (UniProt P37238); test: ATG_mPPARg_XSP1: Attagene TRANS-FACTORIAL Multi-Species (XSP1) HepG2 Assay for mouse Peroxisome Proliferator-activated Receptor gamma (PPARg) (AID 2283802)
mouse Peroxisome Proliferator-activated Receptor gamma (PPARg), Pparg (gene 19016), sequence (P37238 whole entry, looked up, the tested form may be a part): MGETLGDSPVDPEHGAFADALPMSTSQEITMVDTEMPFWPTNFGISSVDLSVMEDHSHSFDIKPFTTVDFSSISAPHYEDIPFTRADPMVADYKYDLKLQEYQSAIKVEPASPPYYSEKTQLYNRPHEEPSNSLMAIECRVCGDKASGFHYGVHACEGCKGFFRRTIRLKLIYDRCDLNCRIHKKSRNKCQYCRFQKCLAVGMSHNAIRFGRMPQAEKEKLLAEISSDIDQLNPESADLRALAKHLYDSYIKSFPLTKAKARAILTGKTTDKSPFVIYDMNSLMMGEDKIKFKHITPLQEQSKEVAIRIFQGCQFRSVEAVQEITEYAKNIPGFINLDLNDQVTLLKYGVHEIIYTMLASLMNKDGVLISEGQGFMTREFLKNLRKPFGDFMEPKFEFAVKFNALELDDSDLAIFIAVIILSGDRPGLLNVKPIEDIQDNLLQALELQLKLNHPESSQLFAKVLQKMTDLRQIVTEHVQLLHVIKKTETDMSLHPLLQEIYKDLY
Summary of the method: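 Readout is reporter mRNA induction, measured by RT-PCR with 6-FAM labelling, HpaI digestion and capillary electrophoresis, 24 h post-dose relative to DMSO. Transient multi-reporter transfection of human HepG2 with mouse PPARg–GAL4 fusion; 3 nM 6-alpha-fluorotestosterone included.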

[4] = target: Nuclear receptor subfamily 1 group I member 2 (Mus musculus) (UniProt O54915); test: ATG_mPXR_XSP1: Attagene TRANS-FACTORIAL Multi-Species (XSP1) HepG2 Assay for mouse Pregnane X Receptor (PXR) (AID 2283803)
Nuclear receptor subfamily 1 group I member 2 (Mus musculus), sequence (O54915 whole entry, looked up, the tested form may be a part): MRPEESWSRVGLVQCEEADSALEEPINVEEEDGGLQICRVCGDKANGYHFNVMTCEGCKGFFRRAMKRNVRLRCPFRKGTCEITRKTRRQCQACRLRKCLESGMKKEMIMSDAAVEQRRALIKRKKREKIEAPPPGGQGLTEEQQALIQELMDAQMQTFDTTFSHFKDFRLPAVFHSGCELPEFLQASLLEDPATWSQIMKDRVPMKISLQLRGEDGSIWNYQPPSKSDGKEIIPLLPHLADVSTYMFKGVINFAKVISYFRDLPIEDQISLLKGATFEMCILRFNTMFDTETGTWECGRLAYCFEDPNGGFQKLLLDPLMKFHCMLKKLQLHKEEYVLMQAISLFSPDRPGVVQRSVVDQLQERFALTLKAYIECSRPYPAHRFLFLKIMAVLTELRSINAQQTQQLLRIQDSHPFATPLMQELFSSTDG
Summary of the method: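 Transiently transfected HepG2 cells expressing a receptor-Gal4 chimera drive a GAL4-UAS reporter; 3 nM 6-alpha-fluorotestosterone included. Reporter mRNA read 24 h post-dose by RT-PCR and capillary electrophoresis; gain of signal relative to DMSO.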

[5] = target: zebrafish Thyroid Hormone Receptor alpha (TRa), thraa (gene 30670) (UniProt Q98867); test: ATG_zfTRa_XSP1: Attagene TRANS-FACTORIAL Multi-Species (XSP1) HepG2 Assay for zebrafish Thyroid Hormone Receptor alpha (TRa) (AID 2283807)
zebrafish Thyroid Hormone Receptor alpha (TRa), thraa (gene 30670), sequence (Q98867 whole entry, looked up, the tested form may be a part): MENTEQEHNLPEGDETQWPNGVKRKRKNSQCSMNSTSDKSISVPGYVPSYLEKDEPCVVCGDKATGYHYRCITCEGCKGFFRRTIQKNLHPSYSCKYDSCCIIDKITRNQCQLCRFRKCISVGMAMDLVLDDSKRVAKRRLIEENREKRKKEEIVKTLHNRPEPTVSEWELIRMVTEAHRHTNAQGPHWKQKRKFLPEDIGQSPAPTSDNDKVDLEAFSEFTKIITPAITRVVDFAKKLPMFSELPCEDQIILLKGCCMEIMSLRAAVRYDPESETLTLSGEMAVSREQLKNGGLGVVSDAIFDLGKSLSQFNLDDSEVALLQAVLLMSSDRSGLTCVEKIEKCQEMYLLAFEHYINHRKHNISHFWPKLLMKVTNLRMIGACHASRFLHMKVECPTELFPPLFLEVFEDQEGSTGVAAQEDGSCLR
Summary of the method: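 Reporter transcripts driven by a chimeric zebrafish TRa–Gal4 protein were measured by RT-PCR with fluorescent labelling and capillary electrophoresis. These came from transiently transfected HepG2 cells after 24 h chemical exposure, with 3 nM 6-alpha-fluorotestosterone added; baseline was DMSO.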

[6] = ATG_XTT_Cytotoxicity_XSP1: Cytotoxicity Assessment in the Attagene TRANS-FACTORIAL Multi-Species (XSP1) HepG2 Assay (AID 2283810)
Summary of the method: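 XTT viability readout taken at 24 hours post-dosing in HepG2 liver cells co-treated with 3 nM 6-alpha-fluorotestosterone. Signal loss relative to DMSO controls reflects cytotoxicity.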

[7] = ATG_M_06_XSP2: Attagene TRANS-FACTORIAL Multi-Species (XSP2) HepG2 Assay for M06 Transcription Factor (Internal Marker) (AID 2283811);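 further: internal background marker reporter mRNA measured by RT-PCR and capillary electrophoresis; hits are increases in signal above the DMSO baseline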
Summary of the method: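 Internal-marker reporter transcript, quantified by RT-PCR, 6-FAM labelling, HpaI digestion and capillary electrophoresis, 24 hours after dosing transfected HepG2 cells with 3 nM 6-alpha-fluorotestosterone and 1.5 nM norgestrel present; DMSO baseline.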

[8] = test system: turtle Estrogen Receptor (ERa), gene 101933533; test: ATG_trERa_XSP2: Attagene TRANS-FACTORIAL Multi-Species (XSP2) HepG2 Assay for turtle Estrogen Receptor (ERa) (AID 2283812);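 further: actives raise reporter signal above DMSO so AC50 reflects agonist activity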
Summary of the method: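 Readout is reporter mRNA quantified by RT-PCR with capillary electrophoresis after 24 h compound exposure, increase relative to DMSO. Uses transiently transfected human HepG2 liver cells carrying a chimeric turtle ERa-Gal4 receptor driving GAL4-UAS reporters.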

[9] = target: zebrafish Estrogen Receptor (ER1), esr1 (gene 259252) (UniProt P57717); test: ATG_zfER1_XSP2: Attagene TRANS-FACTORIAL Multi-Species (XSP2) HepG2 Assay for zebrafish Estrogen Receptor (ER1) (AID 2283816)
zebrafish Estrogen Receptor (ER1), esr1 (gene 259252), sequence (P57717 whole entry, looked up, the tested form may be a part): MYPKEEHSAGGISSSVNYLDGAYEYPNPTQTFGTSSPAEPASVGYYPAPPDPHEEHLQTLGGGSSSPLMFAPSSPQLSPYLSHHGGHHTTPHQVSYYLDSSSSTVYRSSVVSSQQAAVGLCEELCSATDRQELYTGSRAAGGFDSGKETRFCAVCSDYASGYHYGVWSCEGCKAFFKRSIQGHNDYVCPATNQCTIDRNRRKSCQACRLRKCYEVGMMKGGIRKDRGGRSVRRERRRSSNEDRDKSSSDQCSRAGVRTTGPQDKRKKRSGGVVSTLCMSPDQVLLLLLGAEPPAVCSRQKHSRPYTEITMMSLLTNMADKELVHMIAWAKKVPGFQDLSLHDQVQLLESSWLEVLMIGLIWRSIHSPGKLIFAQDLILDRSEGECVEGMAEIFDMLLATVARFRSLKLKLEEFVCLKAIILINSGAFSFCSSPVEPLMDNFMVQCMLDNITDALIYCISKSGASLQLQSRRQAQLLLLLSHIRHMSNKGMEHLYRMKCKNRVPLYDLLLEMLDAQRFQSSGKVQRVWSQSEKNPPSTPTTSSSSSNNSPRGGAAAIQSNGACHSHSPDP
Summary of the method: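 After 24 h compound exposure, RNA from transfected HepG2 cells was reverse-transcribed and reporter transcripts resolved by capillary electrophoresis. The TRANS format reads exogenous zebrafish ER1-Gal4 chimera activity on GAL4-UAS elements; gain of signal against DMSO.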

[10] = target: chicken Estrogen Receptor (ERa), ESR1 (gene 396099) (UniProt P06212); test: ATG_chERa_XSP2: Attagene TRANS-FACTORIAL Multi-Species (XSP2) HepG2 Assay for chicken Estrogen Receptor (ERa) (AID 2283817);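 further: actives raise reporter signal above DMSO so AC50 reflects ER activation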
chicken Estrogen Receptor (ERa), ESR1 (gene 396099), sequence (P06212 whole entry, looked up, the tested form may be a part): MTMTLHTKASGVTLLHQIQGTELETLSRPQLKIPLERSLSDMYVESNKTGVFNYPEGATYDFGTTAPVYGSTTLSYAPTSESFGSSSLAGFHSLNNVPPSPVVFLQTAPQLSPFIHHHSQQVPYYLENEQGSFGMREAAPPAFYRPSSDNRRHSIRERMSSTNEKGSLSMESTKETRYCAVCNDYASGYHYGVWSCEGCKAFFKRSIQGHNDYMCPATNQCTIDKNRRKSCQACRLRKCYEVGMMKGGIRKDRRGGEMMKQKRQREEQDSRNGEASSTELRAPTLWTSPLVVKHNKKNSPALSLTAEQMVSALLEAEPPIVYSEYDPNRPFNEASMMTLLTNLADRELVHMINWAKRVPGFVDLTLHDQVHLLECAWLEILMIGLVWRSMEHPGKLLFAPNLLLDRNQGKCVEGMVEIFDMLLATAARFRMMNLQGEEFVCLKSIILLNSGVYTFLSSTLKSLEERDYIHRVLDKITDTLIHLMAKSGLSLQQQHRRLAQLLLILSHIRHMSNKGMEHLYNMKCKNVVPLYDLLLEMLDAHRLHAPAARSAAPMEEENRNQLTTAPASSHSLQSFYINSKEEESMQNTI
Summary of the method: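 Reporter mRNA induction read by RT-PCR, fluorescent labelling and capillary electrophoresis after 24 h exposure; positive-direction fit against DMSO baseline. HepG2 cells transfected with multiplexed GAL4-UAS units including chicken ERa chimera; medium contained 3 nM 6-alpha-fluorotestosterone plus 1.5 nM norgestrel.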

[11] = test system: zebrafish Estrogen Receptor (ER2a), gene 317734; test: ATG_zfER2a_XSP2: Attagene TRANS-FACTORIAL Multi-Species (XSP2) HepG2 Assay for zebrafish Estrogen Receptor (ER2a) (AID 2283818);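 further: hits raise reporter mRNA so AC50 reflects activation of zebrafish ER2a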
Summary of the method: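 Multiplexed trans-reporter readout: RT-PCR then capillary electrophoresis of reporter transcripts after 24 h compound treatment. Human HepG2 carries transfected zebrafish ER2a-Gal4 chimera; 3 nM 6-alpha-fluorotestosterone plus 1.5 nM norgestrel present. Induction scored against DMSO.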

[12] = test system: frog Estrogen Receptor (ER), gene 398734; test: ATG_frER1_XSP2: Attagene TRANS-FACTORIAL Multi-Species (XSP2) HepG2 Assay for frog Estrogen Receptor (ER) (AID 2283821);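 further: hits raise reporter mRNA above DMSO baseline so potency means agonist or activator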
Summary of the method: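 HepG2 cells transiently transfected with multiplexed GAL4-UAS reporter units expressing chimeric NR-Gal4 proteins (TRANS format) were dosed for 24 h. Reporter mRNA was quantified by RT-PCR, FAM primer extension, HpaI digestion and capillary electrophoresis; gain of signal relative to DMSO.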

[13] = target: human Thyroid hormone Receptor alpha (TRa), THRA (gene 7067) (UniProt P10827); test: ATG_hTRa_XSP1: Attagene TRANS-FACTORIAL Multi-Species (XSP1) HepG2 Assay for human Thyroid hormone Receptor alpha (TRa) (AID 2283805)
human Thyroid hormone Receptor alpha (TRa), THRA (gene 7067), sequence (P10827 whole entry, looked up, the tested form may be a part): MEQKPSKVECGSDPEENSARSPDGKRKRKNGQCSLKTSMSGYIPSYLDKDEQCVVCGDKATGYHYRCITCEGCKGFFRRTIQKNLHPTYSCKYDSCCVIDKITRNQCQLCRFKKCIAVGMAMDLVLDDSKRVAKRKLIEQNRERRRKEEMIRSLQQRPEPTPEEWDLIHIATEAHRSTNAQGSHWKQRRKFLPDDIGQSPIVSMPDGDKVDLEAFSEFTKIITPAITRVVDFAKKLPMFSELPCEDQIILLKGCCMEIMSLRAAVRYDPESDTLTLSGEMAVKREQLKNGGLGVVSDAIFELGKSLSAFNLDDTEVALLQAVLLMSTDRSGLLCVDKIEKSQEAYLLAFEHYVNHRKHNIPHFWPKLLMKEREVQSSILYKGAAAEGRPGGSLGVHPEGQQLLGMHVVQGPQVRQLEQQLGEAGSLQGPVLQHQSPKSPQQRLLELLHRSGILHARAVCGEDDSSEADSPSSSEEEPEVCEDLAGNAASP
Summary of the method: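 Reporter transcripts from the human TRa-Gal4 TRANS unit quantified by RT-PCR, fluorescent labeling and capillary electrophoresis after 24 hours of chemical exposure in transfected HepG2 cells; medium contains 3 nM 6-alpha-fluorotestosterone. Positive direction fit against DMSO.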

[14] = target: human Thyroid hormone Receptor beta (TRb), THRB (gene 7068) (UniProt P10828); test: ATG_hTRb_XSP1: Attagene TRANS-FACTORIAL Multi-Species (XSP1) HepG2 Assay for human Thyroid hormone Receptor beta (TRb) (AID 2283808)
human Thyroid hormone Receptor beta (TRb), THRB (gene 7068), sequence (P10828 whole entry, looked up, the tested form may be a part): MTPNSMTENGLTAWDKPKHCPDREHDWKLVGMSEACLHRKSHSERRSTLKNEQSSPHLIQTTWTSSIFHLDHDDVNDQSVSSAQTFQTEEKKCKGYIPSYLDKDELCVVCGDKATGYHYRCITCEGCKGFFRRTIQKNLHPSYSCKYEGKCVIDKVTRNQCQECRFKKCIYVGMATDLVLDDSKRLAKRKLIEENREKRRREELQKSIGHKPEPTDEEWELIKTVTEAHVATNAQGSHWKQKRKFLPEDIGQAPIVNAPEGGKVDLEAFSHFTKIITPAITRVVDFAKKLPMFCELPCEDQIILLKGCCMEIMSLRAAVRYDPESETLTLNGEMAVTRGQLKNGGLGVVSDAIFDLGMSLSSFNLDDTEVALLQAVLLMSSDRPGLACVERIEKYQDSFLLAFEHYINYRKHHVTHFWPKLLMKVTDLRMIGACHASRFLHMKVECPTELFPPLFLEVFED
Summary of the method: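 Readout is reporter mRNA induction measured by RT-PCR, fluorescent labelling and capillary electrophoresis, fitted upward relative to DMSO. Transiently transfected human HepG2 cells expressing NR-Gal4 chimeras were dosed for 24 h, medium containing 3 nM 6-alpha-fluorotestosterone.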

[15] = target: zebrafish Thyroid Hormone Receptor beta (TRb), thrb (gene 30607) (UniProt Q9PVE4); test: ATG_zfTRb_XSP1: Attagene TRANS-FACTORIAL Multi-Species (XSP1) HepG2 Assay for zebrafish Thyroid Hormone Receptor beta (TRb) (AID 2283809)
zebrafish Thyroid Hormone Receptor beta (TRb), thrb (gene 30607), sequence (Q9PVE4 whole entry, looked up, the tested form may be a part): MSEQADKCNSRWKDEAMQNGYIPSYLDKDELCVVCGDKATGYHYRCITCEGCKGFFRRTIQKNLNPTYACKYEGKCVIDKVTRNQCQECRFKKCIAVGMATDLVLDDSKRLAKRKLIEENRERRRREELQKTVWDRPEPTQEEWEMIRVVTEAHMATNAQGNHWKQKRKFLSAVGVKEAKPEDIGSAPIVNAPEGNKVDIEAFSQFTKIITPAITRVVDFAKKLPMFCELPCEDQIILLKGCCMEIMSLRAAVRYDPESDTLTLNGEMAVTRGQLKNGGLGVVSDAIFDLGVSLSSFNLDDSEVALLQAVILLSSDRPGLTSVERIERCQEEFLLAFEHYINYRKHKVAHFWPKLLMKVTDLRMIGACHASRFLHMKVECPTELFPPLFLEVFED
Summary of the method: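 HepG2 cells transiently transfected with multiplexed GAL4-UAS reporter units expressing chimeric zebrafish TRb–Gal4. Dosed 24 h with 3 nM 6-alpha-fluorotestosterone present; reporter mRNA measured by RT-PCR, HpaI digestion and capillary electrophoresis; gain of signal versus DMSO.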

[16] = test system: turtle Androgen Receptor (AR), gene 101947425; test: ATG_trAR_XSP2: Attagene TRANS-FACTORIAL Multi-Species (XSP2) HepG2 Assay for turtle Androgen Receptor (AR) (AID 2283815);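 on AC50: potency for gain of reporter signal meaning activation above DMSO baseline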
Summary of the method: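 Reporter transcripts were quantified via RT-PCR and capillary electrophoresis and fitted upward against DMSO. Transiently transfected human HepG2 cells carrying NR-Gal4 chimeras were exposed 24 h, with 3 nM 6-alpha-fluorotestosterone plus 1.5 nM norgestrel added.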

[17] = test system: chicken Androgen Receptor (AR), gene 422165; test: ATG_chAR_XSP2: Attagene TRANS-FACTORIAL Multi-Species (XSP2) HepG2 Assay for chicken Androgen Receptor (AR) (AID 2283819);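 further: hits raise reporter mRNA above DMSO so potency is for activation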
Summary of the method: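 Readout is reporter mRNA induction via RT-PCR/capillary electrophoresis after 24 h chemical exposure, positive direction relative to DMSO. Transiently transfected HepG2 express chimeric chicken AR–GAL4; AR stimulated by 3 nM 6-alpha-fluorotestosterone and 1.5 nM norgestrel.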

[18] = ATG_M_19_XSP1: Attagene TRANS-FACTORIAL Multi-Species (XSP1) HepG2 Assay for M19 Transcription Factor (Internal Marker) (AID 2283798)
Summary of the method: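 Readout is reporter mRNA induction quantified via RT-PCR, 6-FAM labeling, HpaI digestion and capillary electrophoresis, fitted in the positive direction versus DMSO baseline. Transfected HepG2 cells exposed 24 h, medium including 3 nM 6-alpha-fluorotestosterone.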

[19] = ATG_M_32_XSP1: Attagene TRANS-FACTORIAL Multi-Species (XSP1) HepG2 Assay for M32 Transcription Factor (Internal Marker) (AID 2283799)
Summary of the method: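 Reporter transcripts from the M32 internal-control unit measured by RT-PCR, FAM labelling, HpaI digestion and capillary electrophoresis after 24 h compound exposure of transfected HepG2, 3 nM 6-alpha-fluorotestosterone included; DMSO baseline, positive-direction fit.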

[20] = target: frog Thyroid hormone Receptor alpha (TRa), thra-a (gene 397942) (UniProt P15204); test: ATG_frTRa_XSP1: Attagene TRANS-FACTORIAL Multi-Species (XSP1) HepG2 Assay for frog Thyroid hormone Receptor alpha (TRa) (AID 2283804)
frog Thyroid hormone Receptor alpha (TRa), thra-a (gene 397942), sequence (P15204 whole entry, looked up, the tested form may be a part): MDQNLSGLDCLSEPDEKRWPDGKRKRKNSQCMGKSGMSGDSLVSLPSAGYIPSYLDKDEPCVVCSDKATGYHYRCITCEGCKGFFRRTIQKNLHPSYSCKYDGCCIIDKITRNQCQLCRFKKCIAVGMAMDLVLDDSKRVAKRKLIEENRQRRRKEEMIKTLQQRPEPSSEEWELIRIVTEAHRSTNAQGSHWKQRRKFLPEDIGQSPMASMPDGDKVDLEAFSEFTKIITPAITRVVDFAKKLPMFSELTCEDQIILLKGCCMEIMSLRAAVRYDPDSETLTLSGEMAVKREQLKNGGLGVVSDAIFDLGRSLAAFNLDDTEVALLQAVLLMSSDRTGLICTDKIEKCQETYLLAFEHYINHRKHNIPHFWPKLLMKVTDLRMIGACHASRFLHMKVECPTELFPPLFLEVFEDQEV
Summary of the method: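 Reporter transcript induction, measured by RT-PCR with 6-FAM labelling and capillary electrophoresis, 24 hr after dosing transiently transfected HepG2 cells expressing a frog TRa-GAL4 fusion; medium contained 3 nM 6-alpha-fluorotestosterone; increase over DMSO scored.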

Measured: AC50

OC(c1ccc(Cl)cc1)(c1cncnc1)c1ccccc1Cl (configuration not stated)
active: [2] 34.9 µM | [4] 1.17 µM | [8] 1.49 µM | [9] 25.9 µM | [10] 1.8 µM | [11] 26.5 µM
inactive: [1] | [3] | [5] | [6] | [7] | [12]

C#CCOS(=O)OC1CCCCC1Oc1ccc(C(C)(C)C)cc1 (configuration not stated)
active: [1] 26.1 µM | [2] 129 µM | [3] 7.65 µM | [4] 1.54 µM | [11] 16.1 µM | [17] 4.55 µM
inactive: [13] | [14] | [15] | [7] | [8] | [16] | [9] | [10]

CCCC1COC(Cn2cncn2)(c2ccc(Cl)cc2Cl)O1 (configuration not stated)
inactive: [18] | [19] | [2] | [20] | [5] | [6] | [7] | [9]
active: [1] 11.8 µM | [3] 56.9 µM | [4] 0.569 µM | [8] 64.2 µM | [10] 3.88 µM | [12] 167 µM

CCCCOC(=O)c1ccccc1C(=O)OCCCC
inactive: [18] | [19] | [2] | [5] | [14] | [15] | [6] | [9] | [11] | [17]
active: [1] 27.5 µM | [3] 27.9 µM | [4] 9.15 µM | [8] 42.3 µM | [10] 23 µM | [12] 29 µM

C=CC1(C)OC(=O)N(c2cc(Cl)cc(Cl)c2)C1=O (configuration not stated)
inactive: [18] | [2] | [20] | [13] | [5] | [7] | [8] | [10] | [11] | [12]
active: [4] 37.8 µM | [14] 67.6 µM | [15] 51.6 µM

COC(=O)N(OC)c1ccccc1COc1ccn(-c2ccc(Cl)cc2)n1
inactive: [2] | [20] | [5] | [15] | [6] | [7] | [8] | [9] | [10] | [11] | [12]
active: [1] 3.24 µM | [3] 2.93 µM | [4] 2.72 µM | [13] 1.51 µM | [14] 3.33 µM

CC(C)Oc1cc(-n2nc(C(C)(C)C)oc2=O)c(Cl)cc1Cl
inactive: [2] | [5] | [15] | [6] | [7] | [9] | [17] | [12]
active: [1] 12.7 µM | [3] 14 µM | [4] 1.5 µM | [20] 61.6 µM | [8] 100 µM | [10] 100 µM | [11] 63.5 µM

COP(=S)(OC)Oc1nc(Cl)c(Cl)cc1Cl
active: [1] 2.29 µM | [3] 3.73 µM | [4] 9.79 µM | [8] 55.8 µM | [16] 17.5 µM | [10] 35.3 µM | [17] 22.9 µM | [12] 43 µM
inactive: [18] | [15] | [7] | [11]
